Experimental data as given in paper PMC4336329 (PLoS ONE, 2015).
Out of some 310,000 compounds screened, about 14,000 (4.5%) showed an effect of 50% or more. Effects have a minus sign here. The sample holds strong results, similar compounds and a random draw of the others, so the mix is not that of the screen.

What follows are molecules tested against human ether-à-go-go-related gene (hERG) potassium channel (human, UniProt Q12809) (assay: primary screen, population patch clamp on CHO cells stably expressing hERG; higher = less effect of the substance).
human ether-à-go-go-related gene (hERG) potassium channel, sequence (Q12809 whole entry, looked up): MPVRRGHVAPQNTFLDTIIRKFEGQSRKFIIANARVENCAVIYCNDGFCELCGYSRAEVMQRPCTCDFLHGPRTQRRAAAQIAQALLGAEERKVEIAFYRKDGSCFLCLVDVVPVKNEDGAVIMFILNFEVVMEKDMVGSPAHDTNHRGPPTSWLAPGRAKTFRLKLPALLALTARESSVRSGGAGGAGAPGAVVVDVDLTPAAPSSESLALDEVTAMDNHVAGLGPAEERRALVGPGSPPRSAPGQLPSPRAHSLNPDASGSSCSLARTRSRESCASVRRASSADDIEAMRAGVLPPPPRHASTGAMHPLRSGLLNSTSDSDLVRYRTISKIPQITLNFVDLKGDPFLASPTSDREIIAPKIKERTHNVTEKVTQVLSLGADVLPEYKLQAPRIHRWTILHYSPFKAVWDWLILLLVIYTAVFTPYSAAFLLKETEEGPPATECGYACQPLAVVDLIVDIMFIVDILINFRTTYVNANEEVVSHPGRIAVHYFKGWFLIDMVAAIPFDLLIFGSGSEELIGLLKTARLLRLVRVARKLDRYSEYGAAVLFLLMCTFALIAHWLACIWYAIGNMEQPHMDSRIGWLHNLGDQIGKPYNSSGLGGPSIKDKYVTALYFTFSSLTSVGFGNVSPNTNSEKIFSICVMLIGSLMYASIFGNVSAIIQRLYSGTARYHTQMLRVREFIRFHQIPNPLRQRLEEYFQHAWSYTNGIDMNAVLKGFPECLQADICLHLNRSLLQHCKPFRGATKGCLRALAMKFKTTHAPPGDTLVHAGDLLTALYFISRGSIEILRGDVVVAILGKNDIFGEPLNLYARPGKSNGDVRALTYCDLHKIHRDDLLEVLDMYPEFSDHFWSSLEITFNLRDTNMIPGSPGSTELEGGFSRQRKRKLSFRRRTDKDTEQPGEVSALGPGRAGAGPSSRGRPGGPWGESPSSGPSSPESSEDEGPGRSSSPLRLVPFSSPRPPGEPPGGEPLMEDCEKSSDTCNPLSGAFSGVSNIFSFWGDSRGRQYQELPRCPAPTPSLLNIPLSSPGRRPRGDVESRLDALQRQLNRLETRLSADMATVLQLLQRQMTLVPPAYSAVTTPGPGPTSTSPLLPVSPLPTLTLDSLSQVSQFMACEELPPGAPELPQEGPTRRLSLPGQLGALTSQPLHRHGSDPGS
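Further: peak tail current of the secondary pulse compared with the same well before compound.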

First: CC(C)C[C@H](NC(=O)c1nc[nH]c1C(=O)N1CC[NH2+]CC1)C(=O)OCc1ccccc1.[Cl-]
Second: COc1ccc(/C=C(\NC(=O)c2ccccc2)C(=O)NCCN2CCOCC2)cc1OC
The “hERG current change (%, negative = inhibition) at 10uM” value of the first is lower: 20.5% for the first, 23% for the second.

First: COc1ccc(C2C3=C(CCCC3=O)N(CC(=O)O)C3=C2C(=O)CCC3)cc1Cl
Second: COc1cc2c(cc1OC)C(c1ccccc1)CC2=O (centres unmarked)
The “hERG current change (%, negative = inhibition) at 10uM” value of the first is higher: 23.8% for the first, 7.03% for the second.

Compared with `CN(c1cccc(NC(=O)CCSc2ccccc2)c1)S(C)(=O)=O`, `CCC(C(=O)Nc1ccccn1)c1ccccc1` (centres unmarked) is higher in “hERG current change (%, negative = inhibition) at 10uM” value: -28.8% for the first, 1.4% for the second.

Compared with `O=C1c2ccccc2NC(c2ccc3c(c2)OCCO3)N1c1ccc2c(c1)OCCO2` (centres unmarked), `O=C1CC(c2ccccc2)Cc2nc(N3CCc4ccccc4C3)ncc21` (centres unmarked) is lower in “hERG current change (%, negative = inhibition) at 10uM” value: 10.9% for the first, -2.75% for the second.

First: Cc1ccc(NC(=O)/C=C\C(=O)O)c([N+](=O)[O-])c1
Second: Cc1ccc(NC(=O)/C=C/C(=O)O)c([N+](=O)[O-])c1
The “hERG current change (%, negative = inhibition) at 10uM” value of the first is higher: 21.4% for the first, -67% for the second.

Compared with `Cc1cc(NC(=O)/C=C\C(=O)O)c([N+](=O)[O-])cc1C`, `Cc1cc(Cl)ccc1OC(C)C(=O)Nc1ccc([N+](=O)[O-])cn1` (centres unmarked) is lower in “hERG current change (%, negative = inhibition) at 10uM” value: 11.6% for the first, -75.9% for the second.

Compared with `COC(=O)c1cn(NC(=O)Cc2cccc(OC)c2)c(=O)c2ccccc12`, `COc1ccc(Nc2nc(C)c3ccccc3n2)cc1` is lower in “hERG current change (%, negative = inhibition) at 10uM” value: 12% for the first, -17.4% for the second.

First: CCN1CCN(CCCN(Cc2ccco2)C(=S)Nc2ccc(Cl)c(C)c2)CC1
Second: CCN1CCN(CCCN(Cc2ccco2)C(=S)Nc2ccc(C)c(Cl)c2)CC1
The “hERG current change (%, negative = inhibition) at 10uM” value of the first is lower: -74.8% for the first, -64.8% for the second.

Going from `COc1cccc(NC(=S)N(CCCN2CCN(C)CC2)Cc2ccco2)c1` to `Cc1cc(NC(=S)N(CCCN2CCN(C)CC2)Cc2ccco2)ccc1Cl`, the “hERG current change (%, negative = inhibition) at 10uM” value falls from -36.2% to -68.2%.

First: Cc1cccc(NC(=S)N(CCCN2CCOCC2)Cc2ccco2)c1
Second: Cc1ccc(NC(=S)N(CCCN2CCOCC2)Cc2ccco2)cc1Cl
The “hERG current change (%, negative = inhibition) at 10uM” value of the first is higher: -29.9% for the first, -36.6% for the second.

Going from `S=c1[nH]nc(CSCCOc2ccccc2)o1` to `Cc1cccc(OCCNc2ccc([N+](=O)[O-])cn2)c1`, the “hERG current change (%, negative = inhibition) at 10uM” value falls from 8.24% to -21.3%.

Compared with `CN(C)S(=O)(=O)c1cccc(NC(=O)CNCC2CCCCC2)c1.O=C(O)C(=O)O`, `Cc1cc(C(=O)OCC(=O)NC2CCS(=O)(=O)C2)c(C)n1-c1ccccc1` (centres unmarked) is lower in “hERG current change (%, negative = inhibition) at 10uM” value: -1.77% for the first, -6.8% for the second.

Going from `Cc1ccc2nc(SCC(=O)N3c4ccccc4CC3C)c(C)cc2c1` (centres unmarked) to `CC(=O)c1cnc(Nc2nc(C)c3ccccc3n2)nc1C`, the “hERG current change (%, negative = inhibition) at 10uM” value rises from 7.54% to 17.3%.

Going from `COc1ccc(NC(=O)C2CC2)cc1-n1cnnn1` to `CC(Oc1cccc(Cl)c1)C(=O)Nc1ccncc1` (centres unmarked), the “hERG current change (%, negative = inhibition) at 10uM” value falls from 5.86% to 3.81%.

Going from `CCC(CO)N=CC1=C(O)CC(c2ccccc2)CC1=O` (centres unmarked) to `O=C(O)c1ccccc1Sc1ncnc2sccc12`, the “hERG current change (%, negative = inhibition) at 10uM” value falls from 17.1% to 9.7%.

First: Cc1cc(C)c(NC2=NS(=O)(=O)c3ccccc32)c(C)c1
Second: CCc1nnc(NC(=O)CCN2C(=O)c3ccccc3S2(=O)=O)s1
The “hERG current change (%, negative = inhibition) at 10uM” value of the first is lower: -10.9% for the first, 17.3% for the second.

Going from `CC1=NC(Nc2nc(C)c3ccccc3n2)=NC(C)(C)C1` to `COC(=O)c1ccc(-c2nc3ccccc3[nH]2)cc1`, the “hERG current change (%, negative = inhibition) at 10uM” value rises from -69.4% to 17.8%.

Compared with `CC(NC(=O)Nc1nnc(C(F)(F)F)s1)(C(F)(F)F)C(F)(F)F`, `CC(Oc1cccnc1[N+](=O)[O-])C(=O)Nc1ccc(Cl)cn1` (centres unmarked) is lower in “hERG current change (%, negative = inhibition) at 10uM” value: -7.61% for the first, -16.6% for the second.

Compared with `CCOC(=O)c1c(C)[nH]c(C(=O)N/N=C/c2ccc(OC)c(OC)c2)c1C`, `COc1ccc(/C=C(\NC(=O)c2ccc([N+](=O)[O-])cc2)C(=O)NCCN2CCOCC2)cc1` is lower in “hERG current change (%, negative = inhibition) at 10uM” value: 12.7% for the first, -70.7% for the second.

Going from `COc1ccc(C(=O)N/C(=C\c2ccco2)C(=O)NCCN2CCOCC2)cc1` to `COc1ccc(/C=C(\NC(=O)c2ccc([N+](=O)[O-])cc2)C(=O)NCCCN2CCOCC2)cc1`, the “hERG current change (%, negative = inhibition) at 10uM” value falls from 8.33% to -77%.

First: O=C(NC(=S)NCCCN1CCOCC1)c1ccc([N+](=O)[O-])cc1
Second: COc1ccc(C(=O)N/C(=C\c2cn(C)c3ccccc23)C(=O)NCCCN2CCOCC2)cc1
The “hERG current change (%, negative = inhibition) at 10uM” value of the first is lower: -33.4% for the first, 4.94% for the second.

Going from `Cc1cccc(C(C)Nc2ccc([N+](=O)[O-])cn2)c1` (centres unmarked) to `CC(Oc1cccc(Cl)c1)C(=O)Nc1ccc([N+](=O)[O-])cn1` (centres unmarked), the “hERG current change (%, negative = inhibition) at 10uM” value rises from -68.9% to -62.2%.
